Results from PubChem BioAssay (Tox21).
Records with an inconclusive call do not appear. A number with no mark means an inactive call. Calls follow the shape of the full dose curve.
% is scaled to controls: 0 for no effect and ±100 for the full control effect.

The molecules below were run against D(2) dopamine receptor (Homo sapiens) (UniProt P14416) (assay: Dopamine D2 receptor (DRD2) small molecule agonists, cell-based qHTS assay (AID 1963594; also: nearly all actives have a fitted effect of over 35% in size)). Conditions: HEK293-DRD2 cAMP HTRF, agonist mode, 30 min; series mostly up to 92.4 µM; activation: at the top concentration.
Sequence of D(2) dopamine receptor (Homo sapiens) (P14416 whole entry, looked up): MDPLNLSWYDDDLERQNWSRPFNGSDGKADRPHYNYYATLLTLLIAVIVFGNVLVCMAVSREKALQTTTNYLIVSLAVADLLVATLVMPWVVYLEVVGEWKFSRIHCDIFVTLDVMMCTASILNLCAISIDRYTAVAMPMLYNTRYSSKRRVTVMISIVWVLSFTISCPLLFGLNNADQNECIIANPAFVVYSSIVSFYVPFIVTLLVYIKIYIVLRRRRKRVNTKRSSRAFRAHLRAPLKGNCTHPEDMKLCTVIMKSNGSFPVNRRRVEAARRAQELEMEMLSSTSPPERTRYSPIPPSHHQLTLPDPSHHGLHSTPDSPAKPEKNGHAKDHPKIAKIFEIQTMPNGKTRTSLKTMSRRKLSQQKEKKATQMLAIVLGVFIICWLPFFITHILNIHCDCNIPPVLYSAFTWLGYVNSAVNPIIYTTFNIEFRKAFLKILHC
Source text: National Center for Advancing Translational Sciences [NCATS]
Division of Preclinical Innovation [DPI]
U.S. Environmental Protection Agency [EPA]
National Institutes of Environmental Health Sciences [NIEHS]
National Toxicology Program [NTP]
U.S. Food and Drug Administration [FDA]
DRD2 is the D2 subtype of the dopamine receptor, which is coupled to Gi subtype of G protein-coupled receptor. This G protein-coupled receptor inhibits adenylyl cyclase activity. The DRD2-HEK293 cell line stably expressing D2 dopamine receptor can be used for screening agonists and antagonists of interactions between D2 and its ligands. The Hek293-DRD2 cAMP assay is based on HTRF technology. It measures changes of cAMP accumulation in response to Gi coupled GPCR activation or inhibition.
Tox21 Assay Protocol Summary:
DRD2-Hek293 cells were dispensed at 600 cells/3uL/well in 1536-well white plates using a Multidrop Dispenser. After the assay plates were incubated at a 37 C/5% CO2 incubator for 24 h, 1 uL of Ro20-1724 at final concentration of 0.1 mM was transferred to the assay plate by a Flying Reagent Dispenser. Following Ro20-1724 addition, 23 nL of compound dissolved in DMSO, positive controls or DMSO only was added to the assay plates via Wako pintool station. The assay plates were incubated at room temperature for 10 min. Next, 1 uL of NKH477 at 200nM was added into the plates. After the assay plates were incubated at room temperature for an additional 30 min, 2.5 ul/well of cAMP-d2 and 2.5 ul/well of anti-cAMP-cryptate were added respectively into the assay plates using a Flying Reagent Dispenser. The plates were incubated at room temperature for 1 h. The fluorescence intensity in the plates was measured at 340 nm excitation and 665 & 620 nm emission by an Envision plate reader.
For CC1(C)CC(N)CC(C)(C)N1, the “activation” value was -3.24%.
FC(F)(F)C(F)(F)C(F)(F)C(F)(F)C(F)(F)C(F)(F)C(F)(F)C(F)(F)C(F)(F)C(F)(F)F showed an activation of -0.702% [at 8.39 µM].
For CC(C)(O)c1ccccc1, the “activation” value was 2.74%.
With CC(=O)N(CC(=O)N(C)C)c1ccccc1 the “activation” value was 10.7% [at 42.5 µM].
With O=C(CCBr)N1CCN(C(=O)CCBr)CC1 the “activation” value was 2.56% [at 42.5 µM].
In the case of O=C(O)Cc1ccc2c(c1)C(=O)c1ccccc1CO2, the “activation” value is reported as -1.13% [at 42.5 µM].
Cc1nc2ccc(Cl)cc2[nH]1 was tested, and the “activation” value was -4.17%.
C=CS(=O)(=O)O was tested, and the “activation” value was -1.64%.
With CCC1(C)C(=O)N(Cl)C(=O)N1Cl (stereo not given) the “activation” value was 2.83%.
With CCCCCCC(CO)CCCC (stereo not given) the “activation” value was 4.77%.
In the case of Cc1nc2n(c(=O)c1CCN1CCC(c3noc4cc(F)ccc34)CC1)CCC[C@H]2O, the activation is reported as -27% [at 19 µM].
For C[C@@H]1C[C@H]2[C@@H]3CCC4=CC(=O)C=C[C@]4(C)[C@@]3(F)[C@@H](O)C[C@]2(C)[C@@]1(O)C(=O)COP(=O)(O)O, the “activation” value was 10.6%.
With O=C(OCC1CO1)C1CCCCC1C(=O)OCC1CO1 (stereo not given) the “activation” value was -5.5%.
With Nc1nc2c(ncn2COCCO)c(=O)[nH]1 the “activation” value was -7% [at 42.5 µM].
For Nc1ccc(C(=O)O)c(O)c1, the “activation” value was -0.0438% [at 42.5 µM].
In the case of NC(CS)C(=O)O (stereo not given), the “activation” value is reported as -5.33% [at 42.5 µM].
For COc1ccc(-n2nc(C(F)F)cc2-c2ccc(S(C)=O)cc2)cc1 (stereo not given), the “activation” value was -0.402%.
Cc1ccc2c(c1[N+](=O)[O-])C(=O)c1ccccc1C2=O was tested, and the “activation” value was 1.13% [at 42.5 µM].
In the case of CCCCC/C=C\CCC=O, the “activation” value is reported as 4.92%.
With C[C@H]1O[C@@H](n2cc(F)c(=O)[nH]c2=O)[C@H](O)[C@@H]1O the “activation” value was -0.152% [at 42.5 µM].
O=C(O)P(=O)(O)O was tested, and the “activation” value was 2.62% [at 42.5 µM].
In the case of CO[Si](CCCn1c(=O)n(CCC[Si](OC)(OC)OC)c(=O)n(CCC[Si](OC)(OC)OC)c1=O)(OC)OC, the “activation” value is reported as 1.05% [at 42.5 µM].
O=C1CCCN1CCO was tested, and the “activation” value was -4.2%.
With CC1(N)CCC(C(C)(C)N)CC1 (stereo not given) the “activation” value was 0.193%.
For NS(=O)(=O)c1cc(C(=O)O)cc(N2CCCC2)c1Oc1ccccc1, the “activation” value was -1.93% [at 42.5 µM].
With CCCCCCOC(=O)CCCCC the “activation” value was 8.39%.
CCCCCCCCCCCC[N+](C)(C)CC(=O)[O-] was tested, and the “activation” value was 4.25%.
CCCCOc1ccc(C(=O)CCN2CCCCC2)cc1 was tested, and the “activation” value was 6.95% [at 42.5 µM].
For COCCOC(=O)C1=C(C)NC(C)=C(C(=O)OC(C)C)C1c1cccc([N+](=O)[O-])c1 (stereo not given), the “activation” value was 6.5% [at 42.5 µM].
For c1ccc([C@H]2CN3CCSC3=N2)cc1, the “activation” value was -0.824% [at 42.5 µM].
In the case of O=C(O)c1cc(O)c2c(c1)C(=O)c1cccc(O)c1C2=O, the “activation” value is reported as -2.29%.
For CC(C)=CCC1C(=O)N(c2ccccc2)N(c2ccccc2)C1=O, the “activation” value was -1.75% [at 42.5 µM].
CCCCCCCC/C=C\CCCCCCCCN was tested, and the “activation” value was -31.1% [at 42.5 µM].
With O=C(O)c1ccc(Cl)c(Cl)c1 the “activation” value was 2.82%.
For C=CC(=O)OCCCCCCCCCC, the “activation” value was 3.87%.
CC(C)CC(=O)C1C(=O)c2ccccc2C1=O was tested, and the “activation” value was -2.67%.
For CCCCN1CCCC1C(=O)Nc1c(C)cc(C)cc1C (stereo not given), the “activation” value was 1.79% [at 42.5 µM].
In the case of O=C(O)C(=O)Cc1c[nH]c2ccccc12, the “activation” value is reported as -8.33%.
For NCc1ccco1, the “activation” value was 0.596%.
For Cc1cccc(CN2CCN(C(c3ccccc3)c3ccc(Cl)cc3)CC2)c1 (stereo not given), the “activation” value was -21% [at 42.5 µM].
